In PubChem BioAssay (NCI):
Compounds without any hit were thinned out: in the full panel of roughly 83,000, 20% have a hit.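 How to read the values: 0–100, growth inhibition (40 = 60% inhibited); 0, no net growth; -100 to 0, cell death (-40 = 40% of starting cells died; -100 = all dead).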 Unmarked numbers belong to inactive results. Calls of active or inactive are those of the source. How the source made its calls: active means growth percent below 10; inactive means the rest.

System: HOP-92 NSCLC
Test: NCI-60 one-dose screen, 48 h (100 = growth as untreated, 0 = no growth, -100 = all killed)
Conditions: 10 µM unless noted

SMILES | growth
O=C(Nc1cccc(Cl)c1)Oc1c(Br)c(Br)c(Br)c(Br)c1Br | 66.5%
CN1CCN(Cc2ccc(NC(=O)c3cncc(C#Cc4cnccc4C(F)(F)F)c3)cc2C(F)(F)F)CC1 | 55.6%
CN(C)Cc1c(-c2ccccc2)[nH]c2ccccc12 | 96.4%
CCN(CC)CCCC(Nc1c2ccc(Cl)cc2nc2ccc(OC)cc12)c1ccc(Cl)cc1 (centres undefined) | 7.29% (active)
O=C(CNCCO)Nc1ccc2ncnc(Nc3ccc(OCc4cccc(F)c4)c(Cl)c3)c2c1 | 55.8%
CSc1nnc2c(=O)n(C)c(=O)n(C)c2n1 | 68.1%
C=CCn1c(SCC(=O)Nc2ccc(C(=O)/C=C/c3cc(OC)c(OC)c(OC)c3)cc2)nnc1-c1cc(-c2ccc(S(C)(=O)=O)cc2)nc2ccccc12 | 112%
CCNC(=O)c1[nH]cc(-c2ccc(OC)cc2)c1-c1cc(OC)cc(OC)c1 | 72.9%
COc1ccc(/C=N/C2=C(C#N)C(c3ccccc3[N+](=O)[O-])c3ccc4ccccc4c3O2)cc1 (centres undefined) | 97.1%
COc1ccc(-c2nc(N/N=C/c3cccc(O)c3)nc(N3CCOCC3)c2C#N)cc1 | 47.7%
Cc1ccccc1-c1cc(Cc2ccc(F)cc2)c(=O)[nH]n1 | 99.8%
COC(=O)Nc1ccc(NC(=O)OC)cc1 | 84.7%
O=C1Nc2ccccc2/C1=N/c1nc(-c2ccc(Cl)cc2)cs1 | 51.5%
Clc1ccc(N2N=C(c3cccc(Nc4ccncc4)c3)CC2c2ccc(Br)cc2)cc1 (centres undefined) | 60.3%
